High-throughput results (PubChem BioAssay)
Pol eta inh-1 – inhibitors of human DNA polymerase eta | Q9Y253 | recombinant Pol eta, fluorescent DNA replication assay | Potency, µM (series often up to 114 µM), inactives show at the highest dose activity change, negative = inhibition, usual class: inhibitors | 1.2% of 390,000 active; note: potency is the fitted concentration of half-maximal effect; % is set by controls: 0 for no effect and ±100 for the full control effect
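Pol eta at 10 nM preincubated with compounds 15 min at room temperature; reaction started with fluorescent substrate (50 nM final) and read kinetically at 0 and 10 min.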
L3MBTL1 inh-1 – L3MBTL1 (human) inhibition | Q9Y468 | AlphaScreen L3MBTL1–H3K9me1 peptide binding | Potency, µM (highest dose often 57.1 µM), without a hit: top-dose activity, negative = inhibition, usual class: inhibitors | 0.66% of 230,000 active | AID 485360; note: potency is the fitted concentration of half-maximal effect; % is set by controls: 0 for no effect and ±100 for the full control effect; nearly all actives have a fitted effect of over 60% in size
Target sequence (Q9Y468 whole entry, looked up): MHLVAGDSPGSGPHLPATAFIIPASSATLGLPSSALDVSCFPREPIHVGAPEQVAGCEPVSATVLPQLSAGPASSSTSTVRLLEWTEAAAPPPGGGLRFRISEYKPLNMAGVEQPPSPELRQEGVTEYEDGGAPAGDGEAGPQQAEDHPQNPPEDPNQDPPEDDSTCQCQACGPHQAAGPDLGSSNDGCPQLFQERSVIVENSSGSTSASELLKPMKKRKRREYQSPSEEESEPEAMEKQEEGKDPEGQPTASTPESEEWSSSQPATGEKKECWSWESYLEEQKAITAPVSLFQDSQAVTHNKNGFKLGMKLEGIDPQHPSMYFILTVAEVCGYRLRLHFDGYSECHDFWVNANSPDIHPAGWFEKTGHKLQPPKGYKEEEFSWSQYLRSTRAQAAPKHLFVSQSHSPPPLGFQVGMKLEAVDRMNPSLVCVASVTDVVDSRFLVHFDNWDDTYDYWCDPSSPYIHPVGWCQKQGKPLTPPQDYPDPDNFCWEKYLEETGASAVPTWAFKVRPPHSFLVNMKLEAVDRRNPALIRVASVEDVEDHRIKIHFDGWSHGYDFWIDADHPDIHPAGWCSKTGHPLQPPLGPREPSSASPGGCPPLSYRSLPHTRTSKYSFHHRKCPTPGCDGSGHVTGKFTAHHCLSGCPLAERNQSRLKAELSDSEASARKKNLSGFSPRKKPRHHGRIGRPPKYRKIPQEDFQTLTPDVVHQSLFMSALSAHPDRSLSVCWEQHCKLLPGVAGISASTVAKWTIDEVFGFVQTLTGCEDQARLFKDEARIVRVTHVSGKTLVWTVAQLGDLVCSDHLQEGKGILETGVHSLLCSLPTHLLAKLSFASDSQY
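AlphaScreen assay: L3MBTL1 (50 nM final) was preincubated 30 min at room temperature with biotinylated H3(1-15)K9me1 peptide (75 nM final), then 30 min with library compounds; streptavidin donor and nickel chelate acceptor beads (10 ug/mL final) added, 30 min dark.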
Pol iota inh – DNA polymerase iota (human) inhibition; Q9UNA4; Potency, µM (series often up to 115 µM), for the others: at the highest dose activity, negative = inhibition, actives largely listed as inhibitors; 1% of 390,000 active; Pol iota fluorescent replication assay, 10 min; note: potency is the fitted concentration of half-maximal effect
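Fluorescent replication assay read twice, at 0 min and 10 min after adding 50 nM (final) substrate. Enzyme (10 nM) and compounds were first incubated 15 min at room temperature; enzyme-free buffer wells were negative controls.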
Pol kappa inh-1 – blocks human DNA polymerase kappa activity; Q9UBT6; purified Pol kappa, fluorescent DNA synthesis assay, 10 min; Potency, µM (highest dose often 107 µM), without a hit: top-dose activity, negative = inhibition, hits mostly inhibitors; 0.53% of 400,000 active; AID 588579; note: potency is the fitted concentration of half-maximal effect; % is set by controls: 0 for no effect and ±100 for the full control effect
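Kinetic fluorescence screen: compound preincubated 15 min RT with 10 nM enzyme; 50 nM substrate (final) initiates; reads at 0/10 min.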
Pol beta inh-1 – inhibitors of human DNA polymerase beta. P06746. Pol beta primer extension/strand displacement, fluorescence kinetic. Potency, µM (series often up to 114 µM), without a hit: at the highest dose activity change, negative = inhibition, actives largely listed as inhibitors. 1.3% of 340,000 active. AID 485314; note: potency is the fitted concentration of half-maximal effect; % is set by controls: 0 for no effect and ±100 for the full control effect
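Curves were derived by four-parameter Hill fits of normalized qHTS data. The kinetic fluorescent primer-extension read was taken at 0 and 10 min after 50 nM substrate, following a 15 min room-temperature preincubation of 10 nM enzyme with compounds.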
APE1 inh-1 – APE1 (human) endonuclease inhibition; P27695; recombinant APE1, TAMRA/BHQ-2 abasic DNA cleavage fluorescence; Potency, µM (doses to about 65.8 µM), inactives show at the top dose activity change, negative = inhibition, hits mostly inhibitors; 0.35% of 350,000 active; AID 2517;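 note: potency is the fitted concentration of half-maximal effect; plate controls were vehicle for no effect and reference inhibitor for full effect; nearly all actives have a fitted effect of over 55% in size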
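Substrate: short duplex with […] THF abasic site, 5'-TAMRA and 3'-BHQ-2, 50 nM final. APE1 at 0.75 nM, preincubated 15 min RT with compound. Fluorescence increase from first to third read measured activity.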
DNA dye displace – DNA dye displacement counter-screen activity; shares compounds with APE1 inh-1; DNA fluorescent dye displacement counterscreen, fluorescence; Potency, µM (doses to about 28.5 µM), for inactives: at the highest dose activity change, negative = inhibition, most hits filed as inhibitors; 7% of 480 active;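 note: loss of thiazole orange fluorescence as the dye is displaced from duplex DNA; potency is the fitted concentration of half-maximal effect; 0% = ThO with dsDNA and no compound and -100% = ThO without dsDNA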
EndoIV counter – counter-screen for APE1 inhibitors: inhibitors of E. coli endonuclease IV; shares compounds with APE1 inh-1; E. coli Endo IV, fluorogenic AP-site DNA cleavage; Potency, µM (doses to about 27.1 µM), without a hit: at the highest dose activity change, negative = inhibition, usual class: inhibitors; 4% of 560 active; AID 2565;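 note: potency is the fitted concentration of half-maximal effect; plate controls were uninhibited enzyme wells for no effect and no enzyme buffer wells for full effect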
APE1 inh-2 – APE1 (human) endonuclease inhibition, confirmation. shares compounds with APE1 inh-1. purified APE1, fluorogenic abasic-site DNA cleavage. Potency, µM (highest dose often 57.1 µM), without a hit: top-dose activity change, negative = inhibition, usual class: inhibitors. 44% of 750 active. AID 2572; note: potency is the fitted concentration of half-maximal effect; % is set by controls: 0 for no effect and ±100 for the full control effect; nearly all actives have a fitted effect of over 30% in size
APE1 FP inh – displaces DNA from human APE1 in FP assay | Potency, µM (series often up to 28.5 µM), for inactives: at the top dose activity, negative = inhibition, most hits filed as inhibitors | 7% of 480 active | AID 2573 | APE1 binding to TAMRA-labelled double-stranded DNA, fluorescence polarization displacement | shares compounds with APE1 inh-1; note: potency is the fitted concentration of half-maximal effect; % is set by controls: 0 for no effect and ±100 for the full control effect
Pol beta inh-2 – Human Pol beta inhibitor hit validation; Potency, µM, actives largely listed as inhibitors; shares compounds with Pol beta inh-1; Pol beta primer extension/strand displacement, fluorescence kinetic; 87% of 250 active; calls by dose curve; note: potency is the fitted concentration of half-maximal effect
Klenow inh – counter-screen for DNA polymerase beta inhibitors: Klenow fragment inhibition. shares compounds with Pol beta inh-1. Klenow exo- polymerase counter-screen, fluorescent DNA substrate. activity change, negative = inhibition, % at 57.1 µM. 250 tested, under 10 active
HIV RT inh – HIV-1 RT inhibition, pol beta selectivity check. activity % (negative = inhibition, positive = activation), % at 57.1 µM. HIV-1 RT polymerase activity, counter-screen. shares compounds with Pol beta inh-1. 250 tested, under 10 active
POLB valid – validation of human DNA polymerase beta inhibitors; shares compounds with Pol beta inh-1; AID 540325; radiolabeled primer extension gel assay, phosphorimager; 91% of 110 active; inhibition, % at 10 µM;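 active = inhibition at 10 µM of 30% or more; inconclusive = no clear call, values can overlap the other calls; inactive = inhibition at 10 µM under 30%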
L3MBTL1 inh-2 – validation of human L3MBTL1 methyl-lysine binding inhibitors | Potency, µM, most hits filed as inhibitors | shares compounds with L3MBTL1 inh-1 | 91% of 500 active | L3MBTL1 methyl-lysine binding inhibition, biochemical qHTS; note: potency is the fitted concentration of half-maximal effect; nearly all actives have a fitted effect of over 70% in size
AlphaScreen ctr2 – interferes with AlphaScreen signal in L3MBTL1 counterscreen. shares compounds with L3MBTL1 inh-1. AlphaScreen counterscreen, signal inhibition. Potency, µM (highest dose often 57.1 µM), without a hit: at the highest dose activity change, negative = inhibition, actives largely listed as inhibitors. 500 tested, under 10 active. AID 602224; note: potency is the fitted concentration of half-maximal effect; 0% is about no effect
BAZ2B inh – confirmation of human BAZ2B bromodomain inhibitors; shares compounds with Pol kappa inh-1; AlphaScreen BAZ2B / biotin-H3K14Ac peptide displacement; Potency, µM, most hits filed as inhibitors; 100% of 25 active; calls by dose curve
AlphaScreen ctr – interferes with AlphaScreen signal in BAZ2B counterscreen | shares compounds with Pol kappa inh-1 | AlphaScreen biotin-His6 peptide bead counterscreen, signal decrease | Potency, µM (highest dose often 57.1 µM), inactives show top-dose activity change, negative = inhibition, hits mostly inhibitors | 25 tested, under 10 active | AID 588859;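 active = clear concentration-dependent signal drop in the bead assay lacking the target, so a primary-screen artifact; inconclusive = weak, partial or single-dose response; inactive = no response, so a real primary hit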
PGK validate – TbPGK inhibition, hit validation; 79% of 500 active; shares compounds with Pol kappa inh-1; Potency, µM (titrated, usually from 57.5 µM), for inactives: at the top dose activity change, negative = inhibition, actives largely listed as inhibitors; TbPGK coupled GAPDH assay, Kinase-Glo luminescence; AID 686980; note: potency is the fitted concentration of half-maximal effect; % is set by controls: 0 for no effect and ±100 for the full control effect; nearly all actives have a fitted effect of over 65% in size
Pol iota confirm – Inhibitors of human DNA polymerase iota, confirmation; shares compounds with Pol kappa inh-1; Pol iota primer extension, TAMRA/BHQ fluorescence; Potency, µM, hits mostly inhibitors; 77% of 1,500 active; note: potency is the fitted concentration of half-maximal effect
Pol kappa inh-2 – Pol kappa (human) inhibition, cherry-pick confirmation; Potency, µM, actives largely listed as inhibitors; AID 720501; purified Pol-kappa, fluorescent strand-displacement substrate; shares compounds with Pol eta inh-1; 76% of 920 active; note: potency is the fitted concentration of half-maximal effect
Pol eta inh-2 – Pol eta (human) inhibition, cherry-pick confirmation; 64% of 2,600 active; AID 720502; Pol eta primer extension, TAMRA/BHQ fluorescence, 10 min; Potency, µM, usual class: inhibitors; shares compounds with Pol eta inh-1; note: potency is the fitted concentration of half-maximal effect
Active calls of the source: *; i = inactive; ? = inconclusive; nt = no result shown; [ ] = another dose, or the depositor's remark. Compounds with a hit are over-represented: about 2.5% of the library has one in this group of screens. Unless noted, calls come from the whole dose curve; as a rule, active = well fitted curve in the direction sought with a large enough effect; inconclusive = small, poorly fitted or top-dose-only effect, or another doubt; inactive = no such curve, though single readings can be large; an effect the other way counts as inactive or inconclusive.

SMILES | Pol eta inh-1 | L3MBTL1 inh-1 | Pol iota inh | Pol kappa inh-1 | Pol beta inh-1 | APE1 inh-1 | Pol iota confirm | Pol eta inh-2 | others
c1ccc(-c2ccccc2)cc1 | nt | nt | nt | nt | nt | 13% | nt | nt
C=C(C)C(=O)Nc1cccc(C2=NOC3(C2)C[C@H](C(N)=O)N(C(=O)/C=C/C)C3)c1 (some centres not stated) | 8.9µM* | nt | ? | ? | 5µM* | ? | ? | 19* | Pol beta inh-2=7.1*;Klenow inh=3;HIV RT inh=9;BAZ2B inh=7.1*;AlphaScreen ctr=-7%
COc1ccc(NC(=O)CN(C)C(=O)c2cc3c(s2)CCC3)cc1 | 3.2µM* | 3.2µM* | 7.1µM* | 10µM* | nt | 1.9µM* | nt | nt | L3MBTL1 inh-2=0.75*;AlphaScreen ctr2=5%;BAZ2B inh=7.9*;AlphaScreen ctr=-27%
CN1CCC(N2CC3CC(C2)c2cccc(=O)n2C3)CC1 (configuration not stated) | 5% | 40µM* | 35% | -10% | 3% | 4% | nt | nt | L3MBTL1 inh-2=27*;AlphaScreen ctr2=13%
CC1OC(O[C@H]2C[C@@H](O)[C@]3(CO)[C@H]4[C@H](O)C[C@]5(C)[C@@H](C6=CC(=O)OC6)CC[C@]5(O)[C@@H]4CC[C@]3(O)C2)C(O)C(O)C1O (some centres not stated) | nt | nt | 3% | 9% | nt | nt | nt | nt
Cc1ccc(C(=O)N2CCc3cc(CNC(=O)c4ccnn4C)ccc32)cc1 | 14% | nt | -6% | -3%[60.1 µM] | 32% | nt | nt | nt
O=C(COC(=O)c1c2c(nc3ccccc13)/C(=C/c1ccco1)CC2)NC1CCCC1 | 3.5µM* | 4.5µM* | 13µM* | 32µM* | 3.2µM* | ? | 13* | 17* | Pol beta inh-2=25*;Klenow inh=-28;HIV RT inh=-5;POLB valid=99*;BAZ2B inh=7.1*;AlphaScreen ctr=?;Pol kappa inh-2=12*
Cc1ccc2ccccc2c1 | nt | nt | nt | nt | nt | 5% | nt | nt
Clc1cc(Cl)c(Cl)c(Cl)c1 | nt | nt | nt | nt | nt | 7% | nt | nt
C[n+]1c2ccccc2nc2ccc(NCCO)cc21 | 40µM* | nt | ? | 45µM* | 28µM* | 27µM* | 75* | 67* | Pol kappa inh-2=42*
NCC[C@H](O)C(=O)N[C@@H]1C[C@H](N)[C@@H](O[C@H]2O[C@H](CN)[C@@H](O)[C@H](O)[C@H]2N)[C@H](O[C@@H]2O[C@H](CO)[C@@H](O)[C@H]2O)[C@H]1O | nt | nt | nt | nt | nt | -1%[21 µM] | nt | nt
O=C(Cn1c(=O)n(Cc2ccccc2)c(=O)c2sc3ccccc3c21)NCc1ccccc1Cl | -7% | nt | 35% | 2% | 16% | nt | nt | nt
CC(C)CON=O | nt | nt | nt | nt | nt | 2% | nt | nt
NC(=O)c1ccc(N=Cc2c(O)n(Cc3ccco3)c(=O)[nH]c2=O)cc1 | 22µM* | nt | 11µM* | 50µM* | ? | 32µM* | 30* | 48* | DNA dye displace=?;EndoIV counter=-10%;APE1 inh-2=40µM*;APE1 FP inh=-8%;PGK validate=9.2µM*;Pol kappa inh-2=30*
CC(=O)O[C@H]1C[C@@H]2CCC3C(CC[C@@]4(C)[C@H]3C[C@H]([N+]3(C)CCCCC3)[C@@H]4OC(C)=O)[C@@]2(C)C[C@@H]1[N+]1(C)CCCCC1 (some centres not stated) | -6%[57.1 µM] | nt | 4%[58.9 µM] | nt | 17%[57.1 µM] | 17% | nt | nt
C[n+]1c2cc(N)ccc2cc2ccc(N)cc21 | 45µM* | nt | 7.9µM* | 22µM* | nt | nt | 9.5* | 30* | EndoIV counter=-112%[57.1 µM];APE1 inh-2=6.3µM*;APE1 FP inh=i;Pol kappa inh-2=7.5*
